# From PubChem BioAssay AID743482 (Broad Institute, 2014)
# Calls of active or inactive are those of the source.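 Rule for the calls: active = falling viability signal whose fitted half-maximal concentration is at most twice the highest tested dose; inconclusive = flat fit with a moderate drop, or a poor curve fit; inactive = the rest.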
# Experiment: HepG2 viability loss by ATP level – cell-based, CellTiter-Glo luminescence, dry powder, cytotoxicity control, dose response (AID 743482)
# Details: 72 h; series mostly up to 26 µM; activity change, negative = cytotoxicity: at the top concentration
row,Structure (SMILES),"activity change, negative = cytotoxicity"
1,C[C@@H]1CN([C@H](C)CO)C(=O)c2cc(NC(=O)C3CCCCC3)ccc2O[C@@H](C)CCCCO[C@@H]1CN(C)C(=O)Nc1cccc2ccccc12,-11.1% (inactive)
2,C[C@H](CO)N1C[C@H](C)[C@H](CN(C)C(=O)Nc2cccc3ccccc23)OCCCC[C@H](C)Oc2ccc(NC(=O)c3ccccc3)cc2C1=O,22.5% (inactive)
3,C[C@H](CO)N1C[C@H](C)[C@H](CN(C)C(=O)Nc2ccc(F)cc2)OCCCC[C@H](C)Oc2ccc(NC(=O)C3CCOCC3)cc2C1=O,13% (inactive)
4,C[C@H]1CCCCO[C@@H](CN(C)C(=O)Nc2ccccc2)[C@@H](C)CN([C@@H](C)CO)C(=O)c2cc(NC(=O)NC3CCCCC3)ccc2O1,47.5% (inactive)
5,C[C@H]1CCCCO[C@@H](CN(C)C(=O)Nc2ccc(F)cc2)[C@@H](C)CN([C@@H](C)CO)C(=O)c2cc(NC(=O)C3CCCCC3)ccc2O1,50.6% (inactive)
6,C[C@H](CO)N1C[C@H](C)[C@H](CN(C)C(=O)Nc2ccc(F)cc2)OCCCC[C@H](C)Oc2ccc(NC(=O)NC3CCCCC3)cc2C1=O,39% (inactive)
7,C[C@H](CO)N1C[C@H](C)[C@H](CN(C)C(=O)Nc2ccc(Cl)cc2)OCCCC[C@H](C)Oc2ccc(NC(=O)C3CCCCC3)cc2C1=O,-1.97% (inactive)
8,C[C@H](CO)N1C[C@H](C)[C@H](CN(C)C(=O)Nc2ccc3ccccc3c2)OCCCC[C@H](C)Oc2ccc(NC(=O)C3CCCCC3)cc2C1=O,29.9% (inactive)
9,COc1ccc(S(=O)(=O)N(C)C[C@@H]2OCCCC[C@H](C)Oc3ccc(NS(=O)(=O)c4ccc(F)cc4)cc3C(=O)N([C@@H](C)CO)C[C@@H]2C)cc1,3.65% (inactive)
